# Source: PubChem BioAssay (NCATS)
# Records with an inconclusive call do not appear. Calls of active or inactive are those of the source. Calls follow the shape of the dose curve; as a rule, active = well fitted cell-killing curve with a large enough effect; inconclusive = small, poorly fitted or top-dose-only effect; inactive = flat fitted curve, though single readings scatter. Starred links: 1 amine or outer side, 2 acyl side, 3 side chain; linkers in the order of their positions; H or OH if unused. Positions of bridges follow the written chain, without caps; N, C: chain ends. Non-standard residues stand in square brackets, D forms with d. Residues, ends and D or L forms follow the SMILES beside them. Chains are numbered I, II in the order given. Actinocin(9to1) = Cc1c2oc3c(C)ccc(C(=O)[*:1])c3nc-2c(C(=O)[*:2])c(N)c1=O; NMeV = CN[CH](C(=O)O)C(C)C; Sar = CNCC(=O)O
# Experiment: qHTS of pediatric cancer cell lines to identify multiple opportunities for drug repurposing: Primary screen for BT-37 cells (AID 1347094)
# Settings: BT-37 viability, CellTiter-Glo luminescence, 48 h; series mostly up to 57.3 µM
# Source text: Drug repurposing or repositioning has been offered as a strategy for drug development in oncology programs. This approach has special potential for childhood cancers and other rare or orphan diseases, where the expected return on new drug development has been a disincentive to pharmaceuticals. […] In this project we exploit the poly-pharmacology of drugs to discover new indications via phenotypic screening of a panel of 19 well-characterized cell lines derived from solid tumors seen in children and adolescents. The goal is to identify approved drugs with previously unrecognized anticancer properties that has the potential to reveal new mechanisms and biological processes involved in carcinogenesis or drug resistance. We employed a titration-based paradigm (quantitative high-throughput screening or qHTS), where all compounds were tested at multiple concentrations for their effect on cell viability. Concentration-response curves (CRCs) were derived directly from the primary screen, and both potency and efficacy values were used to identify compounds with robust bioactivity profiles. We screened the NIH Chemical Genomics Center (NCGC) Pharmaceutical Collection (NPC) and Mechanism Interrogation Plate (MIPE) small molecule collections of approved and investigational compounds against these cell lines; and measured metabolically active cells after 48 hours of compound treatment as a proxy for cell viability. […] Assay Submitter: Nathalia J. Martinez, National Center for Advancing Translational Sciences, National Institutes of Health, Rockville, MD, USA; email: natalia.martinez@nih.gov Shen, M et al. Quantitative high-throughput phenotypic screening of pediatric cancer cell lines identifies multiple opportunities for drug repurposing. Oncotarget 2017 Dec 19;9(4):4758-4772. PMID 29435139.
# The cells were obtained from University of North Carolina (UNC), Pediatric Preclinical Testing Program (PPT), and Coriell Institute (CI). qHTS cell viability assay: Cells were assayed in growth media at a density of 500-1,000 cells/well. Five microliters of cells were dispensed into 1,536-well, white, solid-bottom, TC-treated plates (Greiner Bio One) using a multidrop dispenser and incubated at 37 degrees C, 5% CO2, under a humidified atmosphere for 5 hours. Twenty-three nanoliters of compounds and controls (neutral control DMSO or positive control bortezomib at final concentration of 2.3 µM) were subsequently transferred by Kalypsys pintool. For primary screens, the MIPE collection was tested at 11-point dilutions (final concentrations range from 0.78 nM to 46 µM) and the NPC collection at 8-point dilutions (final concentrations range from 0.59 nM to 46 µM). Compounds tested in follow-up screens were assayed at 11-point dilutions. Cells were incubated for 48 hours, followed by addition of 3 µL of CellTiter-Glo (Promega). After a 15 min incubation at room temperature, samples were analyzed for luminescence intensity using a ViewLux High-throughput CCD imager equipped with clear filters.
# Potency is read from the fitted curve at half-maximal effect.
row,Compound,Potency
1,O=C(NNC(=O)c1ccc(CNS(=O)(=O)c2ccc(F)c(Cl)c2)cc1)c1ccccc1,inactive
2,COc1ccc(S(=O)(=O)Nc2cccnc2Nc2ccc(O)cc2)cc1,0.344 µM (active)
3,CS[C@H]1SC[C@@H]2C(=O)N(C)[C@H](C(C)C)C(=O)OC[C@H](NC(=O)c3cnc4ccccc4n3)C(=O)N[C@H](C)C(=O)N(C)[C@@H]1C(=O)N(C)[C@H](C(C)C)C(=O)OC[C@H](NC(=O)c1cnc3ccccc3n1)C(=O)N[C@H](C)C(=O)N2C,0.0017 µM (active)
4,O=C(C=CC#Cc1cccc(NS(=O)(=O)c2ccccc2)c1)NO,4.85 µM (active)
5,CC(C)N1[N]C(=C2C=c3cc(O)ccc3=N2)c2c(N)ncnc21,0.344 µM (active)
6,O=C1NCCc2[nH]c(-c3ccncc3)cc21,3.06 µM (active)
7,C[C@]12CC[C@@H]3c4ccc(O)cc4CC[C@H]3[C@H]1CC[C@H]2O,27.3 µM (active)
8,C=CC(=O)Nc1cc(NC(=O)c2ccc(C)c(NC(=O)c3ccno3)c2)cc(C(F)(F)F)c1,27.3 µM (active)
9,Cc1ccc(-n2[nH]c(C)c(N=Nc3cccc(-c4cccc(C(=O)O)c4)c3O)c2=O)cc1C,19.5 µM (active)
10,CC(=O)N[C@H]1[C@@H]([C@H](O)[C@H](O)CO)OC(C(=O)O)=C[C@@H]1N=C(N)N,inactive
11,CC(C=CC=C(C)C=CC1=C(C)CCCC1(C)C)=CC=CC=C(C)C=CC=C(C)C=CC1=C(C)CCCC1(C)C,inactive
12,NC(=O)Nc1sc(-c2ccc(F)cc2)cc1C(N)=O,0.685 µM (active)
13,CC(=O)NC(CS)C(=O)O (stereo not given),inactive
14,C[C@H](NC(=O)[C@@H](O)c1cc(F)cc(F)c1)C(=O)N[C@@H]1C(=O)N(C)c2ccccc2-c2ccccc21,inactive
15,O=C(C[C@@H]1CC=CCCC(=O)O[C@H](c2ccccc2)CNC1=O)NCc1ccc(Cl)cc1,inactive
16,COc1ccc([C@@H]2CNC(=O)C2)cc1OC1CCCC1,27.3 µM (active)
17,Cc1onc(-c2ccccc2)c1C(=O)N[C@@H]1C(=O)N2[C@@H](C(=O)O)C(C)(C)S[C@@H]12,inactive
18,O=C(Nc1cccc(Nc2ncc(Br)c(NCCc3cnc[nH]3)n2)c1)N1CCCC1,21.7 µM (active)
19,Nc1cccc2c1C(=O)N(C1CCC(=O)NC1=O)C2=O (stereo not given),inactive
20,OCCN1C[C@H](O)[C@@H](O)[C@H](O)[C@@H]1CO,19.3 µM (active)

row,Compound,Potency
1,Cc1ccc2nc(NCCN)c3ncc(C)n3c2c1,24.3 µM (active)
2,CN1CCCN(C(=O)c2cccc(-c3ccc(C=C4C(=O)Nc5ccc(Cl)cc54)o3)c2)CC1,6.85 µM (active)
3,"Cc1c2oc3c(C)ccc(C(=O)NC4C(=O)NC(C(C)C)C(=O)N5CCCC5C(=O)N(C)CC(=O)N(C)C(C(C)C)C(=O)OC4C)c3nc-2c(C(=O)NC2C(=O)NC(C(C)C)C(=O)N3CCCC3C(=O)N(C)CC(=O)N(C)C(C(C)C)C(=O)OC2C)c(N)c1=O (stereo not given) (I: TVP[Sar][NMeV] / II: TVP[Sar][NMeV]; ester I:1-I:C, II:1-II:C; linker I:N-II:N via Actinocin(9to1); configuration not given here)",0.001 µM (active)
4,CNC(=O)c1ccc(Nc2cc(Nc3ccccc3S(=O)(=O)C(C)C)c3cc[nH]c3n2)nc1,7.69 µM (active)
5,C[C@@]12C(=O)OC(=O)[C@@]1(C)C1CCC2O1,2.17 µM (active)
6,C[C@H](CCC(=O)O)[C@H]1CCC2C3C[C@H](O)[C@@H]4C[C@H](O)CC[C@]4(C)C3CC[C@@]21C (stereo not given in full),inactive
7,Cn1cc(C[C@@H](N)C(=O)O)c2ccccc21,inactive
8,CN(CC(=O)N(Cc1ccc(C2CCCCC2)cc1)c1ccc(C(=O)O)c(O)c1)S(=O)(=O)c1c(F)c(F)c(F)c(F)c1F,17.2 µM (active)
9,CC(=O)OC[C@@H]1O[C@@H](n2ccc(=O)[nH]c2=O)[C@H](OC(C)=O)[C@H]1OC(C)=O,inactive
10,CC(C=CC1=C(C)CCCC1(C)C)=CC=CC(C)=CC(=O)Nc1ccc(O)cc1,17.7 µM (active)
11,Nc1ccc(C(=O)Nc2cccc(-c3nc(N4CCOCC4)c4oc5ncccc5c4n3)c2)cn1,13.7 µM (active)
12,CCOC(=O)[C@H](CCc1ccccc1)N[C@@H](C)C(=O)N1[C@@H](C(=O)O)C[C@H]2CCC[C@@H]21,21.7 µM (active)
13,CCCNC(=O)[C@H]1O[C@H]1C(=O)N[C@H](C(=O)N1CCC[C@@H]1C(=O)OC)C(C)CC (stereo not given in full),17.2 µM (active)
14,O=C(c1ccc(F)cc1)N1CCC[C@H](c2nc(-c3ccc(F)cc3)no2)C1,inactive
15,COc1cc(C(C)C)c(Oc2cnc(NC(CO)CO)nc2N)cc1I,inactive
16,O=c1[nH]c(=O)n([C@H]2C[C@@H](O)[C@@H](CO)O2)cc1C=CBr,inactive
17,O=C1c2c(O)cccc2[C@@H]([C@@H]2O[C@H](CO)[C@@H](O)[C@H](O)[C@H]2O)c2cc(CO)cc(O)c21,inactive
18,CN[C@@H]1C[C@H]2O[C@@](C)([C@H]1OC)n1c3ccccc3c3c4c(c5c6ccccc6n2c5c31)C(=O)N[C@H]4O,6.85 µM (active)
19,C#Cc1cccc(Nc2ncnc3cc(OCCOC)c(OCCO)cc23)c1,6.85 µM (active)
20,CO[C@@H]1[C@@H](O)[C@H](O)[C@@H](n2c3c(Cl)cccc3c3c4c(c5c6cccc(Cl)c6[nH]c5c32)C(=O)NC4=O)O[C@@H]1CO,0.273 µM (active)
